This is an account of results in PubChem BioAssay (NCATS).

Inconclusive results are not listed. Active and inactive are the calls of the source. The call rests on the fitted dose curve; in most records, active means well fitted cell-killing curve with a large enough effect; inconclusive means small, poorly fitted or top-dose-only effect; inactive means flat fitted curve, though single readings scatter.

This experiment is described as follows: Cell Viability - Mesenchymal (AID 546).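 Further: cells exposed to compound for 40 hours before reading; 0% = DMSO only and -100% = 100 µM tamoxifen.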 The following applies: mesenchymal cells viability, qHTS; series mostly up to 91.7 µM; activity change, negative = cytotoxicity: at the top concentration. An excerpt: NIH Chemical Genomics Center [NCGC]
NIH Molecular Libraries Screening Centers Network [MLSCN]
National Institutes of Environmental Health Sciences [NIEHS]
National Toxicology Program [NTP]
We have developed a 1536-well cell-based assay for quantitative high throughput screening (qHTS) against a number of cell lines to determine in vitro cytotoxicity of small molecules. This particular assay uses the kidney mesenchymal cell line which is derived from normal human renal glomeruli.
NCGC Assay Protocol Summary:
The CellTiter-Glo luminescent cell viability assay (Promega) is a homogeneous method to measure the number of viable cells in culture. The end point readout of this assay is based on quantitation of intracellular ATP, an indicator of metabolic activity, using the luciferase reaction. Luciferase catalyzes the oxidation of beetle Luciferin to oxyluciferin and light in the presence of ATP. The luminescent signal is proportional to amount of ATP present.
Using the CellTiter-Glo luminescent cell viability assay, the amount of cellular ATP was measured in the kidney mesenchymal cell line with complete culture medium following compound treatment for 40 hours. The assay was performed in opaque white Kalypsys 1536-well plates. In the screen, tamoxifen and doxorubicin were used as positive controls. Library compounds were measured for their ability to cause acute toxicity in the cell line, as reflected by a decrease in intracellular ATP levels, in a concentration-dependent manner. […] AC50 values were determined from concentration-response data modeled with the standard Hill equation.
qHTS protocol for CellTiter Glo kidney mesenchymal cells cellular assay
[Step] [Parameter] [Value] [Description]
1. Reagent; 5 uL; 1000 kidney mesenchymal cells/well
2. Time; 5 hr; 37 °C incubation
4. Controls; 23 nL; Tamoxifen 0.34 uM to 100 uM & Doxorubicin 0.02 nM to 100 uM
5. Time; 40 hr; 37 °C incubation
6. Reagent; 5 uL; CellTiter Glo reagent
7. Time; 20 min; Room Temperature
8. Detection; Luminescence; Viewlux plate reader
Keywords: cell viability, cytotoxicity, Kidney mesenchymal cell line, luminescence, NTPHTS, NTPHTS_NCGC, NIEHS, EPA, DSSTox, MLSMR, MLSCN, NIH Roadmap, qHTS, NCGC
With `CCNc1cc(O)ccc1C`, the “activity change, negative = cytotoxicity” value was 4.18% (inactive). The result for `CNc1ccccc1` reads -0.644% (inactive); that for `Cc1cccc([N+](=O)[O-])c1C(=O)O`, 1.75% (inactive). For `Clc1ccccn1`, the “activity change, negative = cytotoxicity” value was -6.01% (inactive).

For `Cc1cscn1`, the “activity change, negative = cytotoxicity” value is 8.54% (inactive). As to `COC(=O)c1ccccc1`, the “activity change, negative = cytotoxicity” value was -4.24% (inactive).

As to `O=Cc1ccc(C(=O)O)cc1`, the “activity change, negative = cytotoxicity” value was -2.38% (inactive). Turning to `NC(=O)NC(N)=O`, the “activity change, negative = cytotoxicity” value was 12.1% (inactive). `CCC(C)(C)C(=O)O`: the “activity change, negative = cytotoxicity” value was 0.332% (inactive). The result for `CC(=O)c1cc(C)oc1C` reads 11% (inactive); that for `CCCCCNCCCCC`, 10.4% (inactive). The result for `CCCCC(C=O)CC` (stereo not given) reads 7.09% (inactive); that for `Cc1ccc(C(=O)O)cc1`, 10.1% (inactive). Take `NCCCCCCN`: the “activity change, negative = cytotoxicity” value is 2.41% (inactive). Next, `CC(C)=CCl`: 10.2% (inactive); `C/C=C1\CC2C=CC1C2` (stereo not given): -3.55% (inactive).

Consider `Cc1ccccc1C(N)=O`, for which the “activity change, negative = cytotoxicity” value is -5.65% (inactive).

Regarding `FB(F)F`, the “activity change, negative = cytotoxicity” value is -4.8% (inactive). With `Clc1cc(Cl)cc(Cl)c1`, the “activity change, negative = cytotoxicity” value was -0.791% (inactive).

Turning to `O=C1CCC(=O)O1`, the “activity change, negative = cytotoxicity” value is 6.48% (inactive). The result for `Cc1cccc2cccnc12` reads 1.99% (inactive); that for `COC(=O)CCCC(=O)OC`, 7.97% (inactive); that for `C[C@@H]1O[C@@H](O[C@@H]2[C@@H](O)[C@H](OCCc3ccc(O)c(O)c3)O[C@H](CO[C@@H]3O[C@H](CO)[C@@H](O)[C@H](O)[C@H]3O)[C@H]2OC(=O)/C=C/c2ccc(O)c(O)c2)[C@H](O)[C@H](O)[C@H]1O`, -1.77% (inactive).

Turning to `CCOCCO`, the “activity change, negative = cytotoxicity” value was 7.16% (inactive). Regarding `Cc1cccc(C)c1O`, the “activity change, negative = cytotoxicity” value is 1.5% (inactive).

As for `CCCCN(CCO)CCCC`, the “activity change, negative = cytotoxicity” value is -7.67% (inactive).

Take `Cc1ccc([N+](=O)[O-])c(N)c1`: the “activity change, negative = cytotoxicity” value was 9.44% (inactive).

`CCC(=O)/C=C/C1C(C)=CCCC1(C)C` (stereo not given): the “activity change, negative = cytotoxicity” value was 3.56% (inactive). Regarding `CC(C)C(C)C`, the “activity change, negative = cytotoxicity” value was 7.19% (inactive). Next, `CCCOCC(C)OCC(C)O` (stereo not given): -0.265% (inactive); `CCOC(C)(C)C`: -1.81% (inactive); `CN(C)CCCCl`: 0.0112% (inactive).

As to `C=CCOC(=O)COCCC(C)C`, the “activity change, negative = cytotoxicity” value is -0.7% (inactive). Next, `CSCCC=O`: 2.45% (inactive); `c1ccc2[nH]cnc2c1`: 6.06% (inactive); `CCN(C(=O)N(CC)c1ccccc1)c1ccccc1`: -2.45% (inactive). On to `CC(=O)c1ccccn1`, for which the “activity change, negative = cytotoxicity” value is 7.98% (inactive). Turning to `Cc1ccco1`, the “activity change, negative = cytotoxicity” value is 5.58% (inactive). The result for `CCCCCO` reads 10.7% (inactive). Next, `Nc1cccc(C(F)(F)F)c1`: 7.28% (inactive).
